Assay results published in the supplement of paper PMC6555819.

How the values were obtained:
Experiment in all cases: PBM binding z-score (relative to random genomic background probes); higher = stronger binding; sequences stand for … in GC…GCGATTGACAGCGTAGAATGAAGG
[1] = tested on: RARb homodimer (NR concentration 270 nM)
Outline: (§1)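 Ligand-free nuclear receptor dimers were bound for 1 h to custom Agilent 4×180K protein-binding microarrays. Detection used antibodies against each partner (one per run). Binding z-scores rest on regression-normalized fluorescence, with random background probes as the reference.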

[2] = tested on: RARg:RXRa (NR concentration 270 nM, RXRa partner concentration 90 nM)
Outline: as §1

[3] = tested on: RARg homodimer (NR concentration 270 nM)
Outline: as §1

[4] = tested on: RXRa DBDmut IVT, anti-RXR (DBD mutation: RXRa K156A/R161A, NR concentration 90 nM)
Outline: as §1

[5] = tested on: RXRa homodimer (NR concentration 180 nM)
Outline: as §1

[6] = tested on: THRa:RXRa (NR concentration 90 nM, RXRa partner concentration 90 nM)
Outline: as §1

[7] = tested on: THRa homodimer (NR concentration 90 nM)
Outline: as §1

[8] = tested on: VDR homodimer (NR concentration 270 nM)
Outline: as §1

| Sequence | PBM binding z-score [1] | PBM binding z-score [2] | PBM binding z-score [3] | PBM binding z-score [4] | PBM binding z-score [5] | PBM binding z-score [6] | PBM binding z-score [7] | PBM binding z-score [8] |
| --- | --- | --- | --- | --- | --- | --- | --- | --- |
| CCTCGGAGGACAACAGGAGGTCAGAGCTGCCAGA | 3.64 | 3.37 | 2.98 | 0.172 | 1.76 | 2.89 | 1.04 | 1.21 |
| TCTTGTAGATCAAGCAGGATAAGAAAGCCTGAGT | -0.48 | -0.278 | -0.0385 | 0.533 | -0.0789 | -0.341 | -0.704 | 0.105 |
| CAAACTAGATCACGAAAGGTCAAAGTCGAATGAC | 4.84 | 5.87 | 5.31 | 1.47 | 6.64 | 3.96 | 1.07 | 2.71 |
| CCTTACTGGTCACGAGGTTATAGCACGACGAGCG | 1.98 | 2.5 | 1.86 | 0.396 | 2.28 | 1.91 | 1.11 | 1.13 |
| CCGACTGGGCCAAGGTTACCATAACGCACAGCCA | 0.94 | 0.614 | 0.453 | -0.285 | 0.719 | 1.07 | 0.784 | -0.176 |
| TCTCGGAGGACACGAAGGTCCGAGCTTTCCAGAG | 0.577 | 0.296 | 1.3 | 0.546 | -0.235 | 1.26 | -0.0585 | -0.315 |
| ATCTCTTGGTAAAGATAGTTCAGTGAATGCAAAT | 1.23 | 0.592 | 0.734 | 0.404 | 0.246 | 0.575 | 0.156 | 0.713 |
